# A selection: hits, their analogues and other compounds. The true share with any hit is near 10%.
# HP1b binding inh: HP1-beta chromodomain-methylated histone interaction inhibition. Potency, µM (series often up to 114 µM), for the others: at the highest dose activity change, negative = inhibition, hits mostly inhibitors. AID 540317. AlphaScreen HP1-beta / biotin-H3K9me3 peptide binding. actives 0.56% (n = 390,000); note: nearly all actives have a fitted effect of over 70% in size
# Target sequence (P83916 whole entry, looked up): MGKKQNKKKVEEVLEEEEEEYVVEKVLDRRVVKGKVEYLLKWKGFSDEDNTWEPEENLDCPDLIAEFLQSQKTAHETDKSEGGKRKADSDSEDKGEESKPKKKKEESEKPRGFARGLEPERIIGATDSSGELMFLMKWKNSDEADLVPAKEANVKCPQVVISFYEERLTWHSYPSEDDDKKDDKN
#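 HP1-beta protein (50 nM final) preincubated 30 min at room temperature with biotinylated H3(1-18)K9me3 peptide (50 nM) in PBS pH 7.4, 0.01% Tween-20, then compound added for 30 min. AlphaScreen streptavidin donor/nickel chelate acceptor beads (10 ug/mL final), 30 min dark, luminescence read.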
# L3MBTL1 block: blocks human L3MBTL1; Q9Y468; AlphaScreen L3MBTL1–H3K9me1 peptide binding; Potency, µM (series often up to 57.1 µM), inactives show at the highest dose activity, negative = inhibition, usual class: inhibitors; actives 0.66% (n = 230,000); AID 485360; note: % is set by controls: 0 for no effect and ±100 for the full control effect; nearly all actives have a fitted effect of over 60% in size
#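 AlphaScreen proximity signal between nickel-chelate acceptor and streptavidin donor beads (final 10 ug/mL) reports binding of 50 nM L3MBTL1 to 75 nM biotin-H3 K9me1 peptide; complex incubated with compounds 30 min at room temperature; cefsulodin titration as control.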
# BAZ2B block: blocks human BAZ2B | Q9UIF8 | AlphaScreen BAZ2B-H3K14Ac peptide displacement | Potency, µM (highest dose often 114 µM), inactives show at the highest dose activity change, negative = inhibition, actives largely listed as inhibitors | actives 4.4% (n = 360,000) | AID 504333; note: % is set by controls: 0 for no effect and ±100 for the full control effect; nearly all actives have a fitted effect of over 60% in size
#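 Protein-peptide AlphaScreen: BAZ2B 50 nM, b-H3K14Ac 50 nM, 1x PBS pH 7.4 + 0.01% Tween-20. Preincubation 30 min RT; cpd 30 min RT (top 110 uM); beads 20 min RT, light-protected.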
# G9a inh: G9a (human) methyltransferase inhibition. Potency, µM (top dose mostly 102 µM), without a hit: top-dose activity, negative = inhibition, hits mostly inhibitors. Q96KQ7. actives 8.8% (n = 350,000). G9a H3K9 monomethylation, AlphaScreen, 2 h; note: % is set by controls: 0 for no effect and ±100 for the full control effect; nearly all actives have a fitted effect of over 75% in size
# Target sequence (Q96KQ7 913-1193 limits assumed): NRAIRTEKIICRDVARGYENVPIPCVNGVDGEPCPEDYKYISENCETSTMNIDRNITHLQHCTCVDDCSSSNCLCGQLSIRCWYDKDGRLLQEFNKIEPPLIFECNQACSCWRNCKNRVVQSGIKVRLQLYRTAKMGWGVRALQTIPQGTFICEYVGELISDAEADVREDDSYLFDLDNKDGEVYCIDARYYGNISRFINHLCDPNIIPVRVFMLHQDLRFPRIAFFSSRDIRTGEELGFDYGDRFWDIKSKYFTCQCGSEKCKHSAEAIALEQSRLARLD
#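 G9a (20 nM) preincubated 15 min RT with compounds, then 500 nM biotinylated H3K9 peptide and 20 uM SAM added; 2 h RT reaction. Monomethyl-H3K9 product detected by AlphaScreen with anti-H3K9me1 antibody, streptavidin donor and anti-rabbit IgG acceptor beads.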
# JMJD2A Tudor inh: inhibitors of human JMJD2A Tudor domain; AID 504339; actives 4.4% (n = 390,000); O75164; Potency, µM (doses to about 114 µM), without a hit: at the top dose activity change, negative = inhibition, hits mostly inhibitors; AlphaScreen JMJD2A-Tudor / H3K4me3 peptide binding; note: % is set by controls: 0 for no effect and ±100 for the full control effect; nearly all actives have a fitted effect of over 50% in size
# GLS inhibitor: glutaminase GLS (human) inhibition; O94925; GLS enzymatic activity, qHTS titration; Potency, µM (top dose mostly 45.5 µM), inactives show at the top dose activity change, negative = inhibition, actives largely listed as inhibitors; actives 0.21% (n = 410,000); note: % is set by controls: 0 for no effect and ±100 for the full control effect
#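 Assay buffer: 45 mM KH2PO4 pH 8.2, 0.02% Tween-20. hKGA acts on L-glutamine (1 mM solution added); product glutamate is reported by an oxidase/peroxidase Amplex Red coupling, with fluorescence taken at baseline and 30 min.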
# An asterisk follows results filed as active; u = inconclusive; x = no result shown; [ ] = another dose, or the depositor's remark. Calls come from the whole dose curve; as a rule, active = well fitted curve in the direction sought with a large enough effect; inconclusive = small, poorly fitted or top-dose-only effect, or another doubt; inactive = no such curve, though single readings can be large; an effect the other way counts as inactive or inconclusive. Potency is the fitted concentration of half-maximal effect.
SMILES,HP1b binding inh,L3MBTL1 block,BAZ2B block,G9a inh,JMJD2A Tudor inh,GLS inhibitor
O=S(=O)(c1ccccc1Br)N1CCN(c2nc(-c3ccccc3)nc3ccccc23)CC1,33%,x,x,x,-13%,x
Cc1ccc(C)c(N2CCN(C(=O)c3cc4c(=O)n(Cc5cccnc5)ccc4nc3C)CC2)c1,48%,x,-18%,-3%[59 µM],-18%,-5%
CCc1nc(Nc2cccc(F)c2)c2oc3ccccc3c2n1,10%,x,u,45µM*,-10%,2%
COc1ccc(C(=O)CCN2CCC(C)CC2)cc1,48%,x,-2%,16µM*,2%,3%
O=C(Oc1ccccc1C(=S)N1CCOCC1)c1ccc([N+](=O)[O-])cc1[N+](=O)[O-],u,x,u,50µM*,u,1%
CCCCCCC(=O)N(O)C1CC(=O)N(c2ccc(Cl)cc2)C1=O (stereo unspecified),40µM*,-1%,-19%,x,32µM*,-3%
CC(C)(C)NC(=O)c1nn2c(C(F)(F)F)cc(-c3ccccc3)nc2c1Br,27%,2%[2.29 µM],4%,46%[0.501 µM],-15%,-13%
COc1ccc(CCNC(=O)c2cc3c(=O)n(C)c4cc(Cl)ccc4c3s2)cc1OC,15%,x,x,-21%[59 µM],-14%,0%
Cc1cc(C)c(Cn2c(CCNC(=O)c3ccco3)nc3ccccc32)c(C)c1,-15%,x,u,-11%[59 µM],u,-4%
CCN1CC2=C(OC(N)=C(C#N)C2c2cccs2)/C(=C/c2cccs2)C1 (stereo unspecified),-22%,-17%,32µM*,u,u,6%
CC(CCc1ccco1)NC(=O)c1cccc2c1C(=O)N(C1CCCCC1)C2 (stereo unspecified),21%,x,5%,-13%,-28%,-10%
CCCCCSc1nc2c(cnn2-c2ccccc2)c(=O)[nH]1,46%,7%,-6%,1%[59 µM],-1%,1%
CCCC[C@H]1CCCO[C@@](C(=O)NCc2ccc(C)o2)(C(F)(F)F)C1,18%,x,x,x,-16%,x
CCOC(=O)c1ccc(NCc2ccc(N(C)C)cc2)cc1,-11%,u,11µM*,10µM*,u,0%
CCOc1ccc2c(c1)[nH]c(=S)n2C,-34%,4%,-15%,7.9µM*,56µM*,-9%
Cc1cccc(C(=O)NC(=S)NCc2ccccc2)c1,-2%,x,x,x,-13%,-19%
CCOC(=O)c1c(-c2ccc(C)o2)csc1NC(=S)NC(=O)c1cccs1,-18%,-4%,u,u,-34%,14%
CC(=O)N1CCc2cc(Br)cc(S(=O)(=O)N3CCN(c4ccccn4)CC3)c21,u,5%,7%,-7%,79µM*,-12%
CC1=CN2C(=N)/C(=C/c3ccc(Sc4ccc(Cl)cc4)o3)C(=O)N=C2S1,7%,-5%,-4%,27%[59 µM],-6%,2%
O=C(O)c1cccc(N/N=C/C2=C(Cl)c3cc(Cl)ccc3SC2)c1,-5%,x,50µM*,50µM*,56µM*,14%
CO/N=C/c1ccc(Oc2ccc(C)cc2)c([N+](=O)[O-])c1,0%,27%,2%,9%,13µM*,u
COC(=O)c1sccc1S(=O)(=O)N(CC(=O)NCc1ccccc1)c1ccc(C)cc1,6%,x,-13%,11%[59 µM],-16%,6%
Cc1cc(C)c(OCCOCCN2CCCC2)c(C)c1,u,x,x,x,u,17%
O=C(NCCCN1CCOCC1)c1sc2cc([N+](=O)[O-])ccc2c1Cl,u,0%,-32%,0.89µM*,79µM*,0%
Cc1cc(C)c2c(N)c(C(=O)c3ccccc3)sc2n1,82%,23%,8%,x,8%,7%
SMILES,HP1b binding inh,L3MBTL1 block,BAZ2B block,G9a inh,JMJD2A Tudor inh,GLS inhibitor
COc1ccc(C(=O)NCCn2cc(SCC(=O)Nc3ccc(F)cc3)c3ccccc32)cc1,27%,x,-26%,5%[59 µM],-18%,13%
NC(=O)CC(NC(=O)c1cccc(Br)c1)c1ccc(NC2CCN(Cc3ccccc3)CC2)c([N+](=O)[O-])c1 (stereo unspecified),-11%,-6%,u,50µM*,u,8%
O=C(c1ccco1)N1CCN(S(=O)(=O)c2ccc(Oc3ccccc3)cc2)CC1,-4%,-8%,-30%,35µM*,-34%,0%
Cc1ccc2nc(SCC(=O)Nc3ncccn3)[nH]c2c1,31%,x,u,x,-28%,-1%
CC1(C)Cc2c(c(=S)nc(-c3ccccc3)n2Cc2cccnc2)CO1,24%,1%,-12%,35µM*,-2%,3%
CCN(C(=O)Cn1c(=O)oc2cc(S(=O)(=O)N3CCCCC3)ccc21)c1ccccc1,13%,x,2%,4%[59 µM],-16%,-5%
COC(=O)c1[nH]c2ccc(C)cc2c1NC(=O)CN1CCCc2ccccc21,u,-66%,u,u,-32%,11%
COC(=O)CCSc1nc(N2CCOCC2)c2c(c1C#N)CC(C)(C)OC2,19%,x,-2%,12%[2.33 µM],-3%,6%
Cc1cc(N2CCCC2)ccc1/C=C1\NC(=S)N(C)C1=O,u,u,u,x,22µM*,-2%
CC1=CC(C)(C)NC(=S)N1c1cccc2cc(S(=O)(=O)O)ccc12,16%,u,-38%,25µM*,u,11µM*
CCOc1ccccc1CNC(=O)c1oc2c(c1C)-c1[nH]ncc1CC2,67%,x,-29%,u,-21%,4%
Cc1cc(C)c2c(N)c(C(=O)Nc3ccc(F)cc3)sc2n1,29%,x,-3%,u,-4%,1%
O=C(O)c1cc2c([nH]c1=O)CCCC2,36%,1%[11.4 µM],-35%,u,u,-1%
CNCCOc1ccccc1OC(C)C,-25%,3%,u,18µM*,2.2µM*,6%
Clc1ccc(CN2CCN(c3ncccn3)CC2)cc1Cl,-24%,-3%,79µM*,x,13µM*,-4%
CN(C)CCCn1c(SCC(=O)Nc2nc(-c3cccc(Br)c3)cs2)nc2ccccc2c1=O,u,x,u,u,40µM*,0%
Cc1ccc(NC(=O)CN2C(=O)C(c3ccc(F)cc3)=NC2(C)C)c(C)c1,51%,x,-4%,12%[59 µM],1%,4%
O=C(Nc1nnc(-c2ccco2)s1)C1CC1,31%,-11%,u,50µM*,u,8%
CCN(c1ccccc1)S(=O)(=O)c1ccc(NC(=O)c2nc(S(C)(=O)=O)ncc2Cl)cc1,4%,x,-33%,32µM*,u,3%

# Screening results (PubChem)
